Source: PubChem BioAssay (National Center for Advancing Translational Sciences (NCATS))
Pf Dd2 inh: qHTS Primary assay for Inhibitors of Plasmodium falciparum Dd2 growth in vitro; P. falciparum Dd2 growth, SYBR Green, 72 h; 4.3% of 120,000 active; Potency, µM (highest dose often 28.9 µM), without a hit: at the highest dose activity, negative = inhibition, usual class: inhibitors; active = well fitted inhibition curve with a large enough effect;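 also: plate controls were DMSO vehicle for no effect and reference drug for full effect; nearly all actives have a fitted effect of over 65% in size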
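Readout: SYBR Green fluorescence, 485 nm excitation, 535 nm emission, after ~16 h lysis at 37C. Before that, Dd2-infected red cells (2.5% hematocrit) grew 72 h with compound, 29 uM top final concentration.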
* marks the source's active call; other numbers are inactive results; i = inactive; [ ] = remark or other dose. Many of the other results were omitted from the sample, so hits are more common in it than they were. Potency is read from the fitted curve at half-maximal effect.

SMILES | Pf Dd2 inh
CCOC(=O)N1CCc2c(sc3c2c(=O)n(CCc2ccccc2)c(=O)n3Cc2ccc(C)cc2C)C1 | 2.5µM*
CCOc1ccccc1NC(=O)CN1Cc2ccccc2C1=O | 1%
COc1ccc(C(=O)N2CC[C@](O)(c3ccccc3)[C@H](N(C)C)C2)cn1 | i[5.79 µM]
Cc1ccccc1-n1nc(C)c([C@H]2C=C[C@@H](OC(=O)N[C@H](C)c3ccccc3)C2)c1C | -8%[44.1 µM]
N#Cc1ccccc1CN1CCCC(c2nc(-c3cccnc3)no2)CCNC(=O)CC1 (stereo not drawn) | -5%
Cc1cc(CN2CCC(CO)(CN3CCCC3)CC2)ccc1F | -28%
COc1ccc(-c2cc(C(F)(F)F)n3nc(C(=O)Nc4sc5c(c4C(=O)OC(C)C)CCCC5)cc3n2)cc1OC | 28%
COc1ccc(C2=C(C)C(=O)N(Cc3ccc(C(=O)Nc4ccc(F)cc4C)cc3)S2(=O)=O)cc1 | 18%
O=C(Nc1cccc(C(F)(F)F)c1)c1ccc2snnc2c1 | 51%
COc1ccc(N2CCN(c3nc(C(=O)NCc4ccccc4C)cs3)CC2)cc1 | 8.9µM*
O=C(c1ccc(Cn2cccn2)o1)N1CCCC2(CCC(=O)N(C3CC3)C2)C1 (stereo not drawn) | 6%
CCn1nc(-c2ccccc2CN2CCOCC2)nc1N(C)C | -7%
COc1cc(SC)ccc1C(=O)N[C@H]1C[C@@](O)(C(=O)N[C@H]2CCCNC2=O)C[C@@H](O)[C@@H]1O | -3%
CCC(C(=O)Nc1cc(-c2nc3cccnc3s2)ccc1C)c1ccccc1 (stereo not drawn) | 10µM*
COc1ccc(NC(=O)N2CCN3C(=O)CNC(=O)C3C2)c(C)c1 (stereo not drawn) | 0%
COc1cc(NC(=O)Cn2cc(S(=O)(=O)c3ccccc3)c(=O)c3ccccc32)cc(OC)c1 | i
Cc1cccc(C(C(=O)N2CCN(CC(=O)NC(C)C)CC2)N(C)C)c1 (stereo not drawn) | -23%
CCc1ccc(NC(=O)Cn2c(N3CCOCC3)nc(COC)cc2=O)cc1 | i
CN(C)C(=O)C1CN(c2ccccc2)C(=O)N1 (stereo not drawn) | 21%[44.1 µM]
COc1ccc(N2CCN(c3nc(C(=O)NC4CC4)cs3)CC2)cc1 | i
COc1ccc(CCC(=O)N2[C@H]3CC[C@@H]2c2cnc(-c4ccccc4)nc2C3)cc1 | -27%
CC(C)CN1Cc2ccccc2-n2ccnc2C12CCN(C(=O)C(C)C)CC2 | -21%[5.79 µM]
c1ccc(-c2noc(CCNC3CCC4(CCNCC4)CC3)n2)nc1 | -2%
CC(C)CS(=O)(=O)N[C@H](C)c1onc(-c2ccc(Cl)cc2)c1C(=O)O | 8%[44.1 µM]
CCOC(=O)Cn1c(=O)n(CC2CCCO2)c2nc(-c3ccccc3Cl)nc(C(N)=O)c21 (stereo not drawn) | 6%
SMILES | Pf Dd2 inh
C#C[C@H]1CN2CC[C@H]1C[C@@H]2CNS(=O)(=O)CCC | i
Cc1noc(C)c1C(=O)NC1CCCc2c1[nH]c1ccc(F)cc21 (stereo not drawn) | -11%
COc1ccc(C(=O)NC[C@H]2C[C@@H]3CCN2C[C@@H]3c2cc(-c3ccccc3Br)nc(C)n2)cc1 | 7.1µM*
Cc1nn(-c2ccccn2)c(C)c1[C@@H]1C=C[C@@H](NC(=O)NCc2ccccc2)C1 | i
Cc1noc(C)c1CC(=O)NC1CCCc2c1[nH]c1c(Cl)cccc21 (stereo not drawn) | 7.9µM*
Nc1c(C(=O)Nc2cccc(C(F)(F)F)c2)c2ccccn2c1C(=O)c1ccccc1 | i
CCc1cccc(CC)c1NC(=O)c1ccc2c(c1)CCN2S(=O)(=O)c1ccccc1 | 7%
CN1CCC([C@@H]2CN(S(=O)(=O)c3cccc(Cl)c3)C[C@H]2C(N)=O)CC1 | -13%
CC[C@H]1CN2CC[C@H]1C[C@@H]2CNC(=O)c1ccc2ccccc2c1 | i
O=C(Nc1nc2c(s1)CCC2)C1CC(=O)N(c2n[nH]c3cccc(F)c23)C1 (stereo not drawn) | 2%
CCN(Cc1nc(C)no1)C(=O)CC1COCCN1C(=O)c1ccco1 (stereo not drawn) | 0%
COc1ccc(-c2noc(Nc3ccc4c(c3)OCO4)n2)cc1 | -22%
O=C(c1ccc(F)cc1)N1CCC(C(=O)O)(c2ccccc2)CC1 | 3%
COc1cc2c(=O)c(S(=O)(=O)c3ccc(F)cc3)cn(Cc3ccccc3C)c2cc1OC | 11µM*
CSc1ccc(-c2cccc(CN)c2)cc1 | 10µM*
CCOc1ccc(S(=O)(=O)c2c(C(=O)c3ccc(C)c(C)c3)cnc3ccccc23)cc1 | 7.9µM*
CC(=O)c1ccc(NC(=O)OC[C@H]2C[C@@H]3CCN2C[C@@H]3c2cc(-c3cccs3)nn2C)cc1 | -25%
O=C(Nc1ccccc1F)C1CCN(C(=O)c2ncn3c2COC(c2ccc(F)cc2)C3)CC1 (stereo not drawn) | -16%
COc1ccc(-n2c(CCC(=O)O)ccc2-c2ccccc2)cc1 | 26%
Cc1cccc(-c2nc3ccccc3n2Cc2ccccc2)c1 | -13%
Cc1cnn(CC(=O)N2CCC3(CC2)CN(c2ncccn2)CC3CO)c1 (stereo not drawn) | 7%
COc1ccccc1C(=O)N1[C@H]2CC[C@@H]1c1cnc(-c3ccccc3)nc1C2 | i
Cc1cc(C)c(S(=O)(=O)NCCn2c(C)cnc2C2CCC2)cc1C | 3.5µM*
COC(=O)[C@H](NC(=O)[C@@H]1[C@@H](NC(=O)Nc2cccc(OC)c2)CCN1C(=O)c1cccn1C)C(C)C | -17%
COCCC(=O)N[C@H]1CC[C@]2(C)CCC([C@H](C)C(=O)NCc3cc(F)cc(F)c3)[C@H](O)[C@H]2[C@@H]1C (stereo partly drawn) | i
SMILES | Pf Dd2 inh
NC(=O)c1cccc(CN2CCC3(CC2)Cc2ccccc2N(C(=O)c2ccc(Cl)cc2)C3)c1 | 11µM*
COc1cccc(NC(=O)[C@@H]2C[C@@H](c3ccc(F)cc3)N(CCOc3ccccc3)C2)c1 | -10%[44.1 µM]
COCCO[C@H]1C(=O)N(C2CCN(C(=O)NC(C)C)CC2)[C@H]1c1ccncc1 | -15%
O=C1c2ccccc2-c2onc3c(N4CCN(C5CCCCC5)CC4)cc(NCCO)c1c23 | 5µM*
Cc1cccc(C(C)C)c1NC(=O)CN1CCC(C(N)=O)(N2CCCCC2)CC1 | i
Cc1ccc(-c2nc3cccnc3s2)cc1NC(=O)C(C)C | -21%
C=C[C@H]1CN2CC[C@H]1C[C@@H]2CNC(=O)c1ccc(-c2ccccc2)cc1 | -25%[44.1 µM]
O=C1NCc2ccccc2CC12CCN(Cc1ccc(Oc3ccccc3)cc1)C2 (stereo not drawn) | 11µM*
O=C(c1ccc2c(Cl)c3c(nc2c1)CCCC3)N1CCN(c2ccccc2)CC1 | -16%
O=C1Nc2ccc(-c3cccc(C(F)(F)F)c3)cc2C(=O)N2CCN(C(=O)c3cccc(F)c3)C[C@H]12 | -24%
CCc1nc2c(c(-c3ccc(O)cc3)n1)CCN(C(=O)Nc1ccc(Cl)cc1)CC2 | i
COc1cc2c(cc1OC)CN(C(=O)Nc1ccccc1)CC2 | 19%
CC(=O)Nc1ccc(S(=O)(=O)NC[C@H]2C[C@@H]3CCN2C[C@@H]3c2cc(-c3ccc(F)cc3)nn2C)cc1 | i
CCOc1ccc(-c2cc(C(=O)NCCc3ccc(OC)c(OC)c3)c3c(-c4ccc(F)cc4)[nH]nc3n2)cc1 | i
COCc1nc(CCNC(=O)CCCc2cn(Cc3ccccc3Cl)c3ccccc23)no1 | -11%
O=C(c1ccc2c(c1)CCN2S(=O)(=O)c1ccccc1)N1CCN(c2ccccc2F)CC1 | 45%
O=C(c1ccc[nH]c1=O)N1CC(F)(F)C[C@H]1c1nc(C2CC2)no1 | 12%
